High-throughput results from PubChem.
KB-V1 MDR tox: qHTS assay for MDR1-selective chemotherapeutics: Primary screen using the drug-selected MDR subline cells KB-V1. KB-V1 MDR cells viability, CellTiter-Glo, 72 h. Potency, µM (titrated, usually from 46.1 µM), hits mostly cytotoxic. 400,000 compounds, 3.4% hits; further: on the % scale 0 is the no-effect control and ±100 the full control effect; nearly all actives have a fitted effect of over 60% in size
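KB-V1 MDR subline cells in DMEM (phenol-red free, 10% FBS) exposed to compounds in qHTS concentration series for 72 h at 37 degrees C. Viability read by CellTiter-Glo luminescence; concentration-effect curves fitted after normalization and correction.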
KB-3-1 tox: qHTS assay for MDR1-selective chemotherapeutics: Primary screen using the parental adenocarcinoma cell KB-3-1; KB-3-1 viability, CellTiter-Glo ATP luminescence, 72 h; Potency, µM (series often up to 46.1 µM), usual class: cytotoxic; 400,000 compounds, 1.4% hits; further: on the % scale 0 is the no-effect control and ±100 the full control effect; nearly all actives have a fitted effect of over 60% in size
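Using CellTiter-Glo luminescence, growth of non-resistant KB-3-1 adenocarcinoma cells is assessed 72 h after pin-tool compound addition at 37 °C. Normalized responses across the concentration series yield fitted curves.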
MCF10A rereplic: A quantitative high throughput screen for small molecules that induce DNA re-replication in MCF 10a normal breast cells | MCF 10A DNA re-replication, Hoechst nuclear intensity, 48 h | Potency, µM (top dose mostly 46.1 µM), for inactives: at the top dose activity, positive = re-replication, usual class: activators | 350,000 compounds, 2.9% hits; further: % of control where 0% means no effect; nearly all actives have a fitted effect of over 50% in size
PINK1 expr mod: A Quantitative High throughput Screen to Identify Chemical Modulators of PINK1 Expression | PINK1 immunofluorescence, high-content cytometry, 24 h | Potency, µM (doses to about 76.6 µM), for the others: top-dose activation (PINK1 increase), actives largely listed as activators | 410,000 compounds, 0.2% hits | AID 624263, 2012; active means well fitted activation curve with a large enough effect; inconclusive means small, poorly fitted or top-dose-only effect; cell line not stated here; further: % of control where 0% means no effect; nearly all actives have a fitted effect of over 65% in size
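PINK1 protein, normally rapidly degraded, was detected by immunofluorescence after 24 hour compound treatment of a stable cell line. Titration data (5 concentrations) came from laser-scanning cytometry, with CCCP-treated wells as controls.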
SW480 rerep: A quantitative high throughput screen for small molecules that induce DNA re-replication in SW480 colon adenocarcinoma cells. SW480 DNA re-replication, Hoechst DNA content imaging, 48 h. Potency, µM (series often up to 46.1 µM), inactives show top-dose re-replication activation, actives largely listed as activators. 340,000 compounds, 1.8% hits. AID 624297, 2012; further: % of control where 0% means no effect; nearly all actives have a fitted effect of over 55% in size
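SW480 cells exposed to compounds for 48 hr at 37 C, 5% CO2, then Hoechst-stained 40 min. Nuclear DNA content imaged by fluorescence scanning (405 nm excitation, 500-530 nm emission); re-replication scored as increased high-intensity nuclei.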
* = called active by the depositor; [ ] = remark or other dose. Rows were chosen to be rich in hits. Some 6.7% of all compounds tested hit in one or more screens of this group. Unless noted, the call rests on the fitted dose curve; in most records, active means well fitted curve in the direction sought with a large enough effect; inconclusive means small, poorly fitted or top-dose-only effect, or another doubt; inactive means no such curve, though single readings can be large; an effect the other way counts as inactive or inconclusive. Potency means the concentration at half of the fitted maximal effect.

`CCc1ccc(OCc2nc(-c3ccc(OC)c(OC)c3)no2)c(Br)c1` gave KB-V1 MDR tox inactive, KB-3-1 tox inactive and PINK1 expr mod 4%.
`CCCCn1nnc(NC(=S)NC(=O)c2ccc(-c3cccc(Cl)c3Cl)o2)n1` gave KB-V1 MDR tox 15µM*, KB-3-1 tox inconclusive, MCF10A rereplic 14%, PINK1 expr mod -3% and SW480 rerep -5%.
For CC(O)c1cccc(-c2ccc(CN3C[C@]4(CO)O[C@@H](CO)C[C@@H]4S3(=O)=O)cc2)c1 (some centres not stated) the results were KB-V1 MDR tox inactive, KB-3-1 tox inactive, MCF10A rereplic 1%, PINK1 expr mod -1% and SW480 rerep 8%.
For Cn1c(=O)c2c(nc(SCCN3CCCCC3)n2Cc2ccc(Cl)cc2)n(C)c1=O the results were KB-V1 MDR tox inactive, KB-3-1 tox inactive, MCF10A rereplic 0%, PINK1 expr mod 4% and SW480 rerep 20%.
Screening CCn1c(COc2ccccc2)nnc1SCC(=O)Nc1cc(C)ccc1OC returned KB-V1 MDR tox 15µM*, KB-3-1 tox inactive, MCF10A rereplic -2%, PINK1 expr mod 2%[38.3 µM] and SW480 rerep -1%.
`COc1ccc(/C=C2\SC(=S)N(CCCC(=O)N3CCOCC3)C2=O)cc1` gave KB-V1 MDR tox inconclusive, KB-3-1 tox 23µM*, MCF10A rereplic inconclusive, PINK1 expr mod 1% and SW480 rerep inconclusive.
For COc1ccc(NC(=O)C2(C)CCN2Cc2ccc(OC)c3ccccc23)cc1OC (configuration not stated) the results were KB-V1 MDR tox inactive, KB-3-1 tox inactive and PINK1 expr mod 1%.
Screening COC(=O)c1c(-c2ccccc2)csc1NC(=O)c1c(-c2ccccc2)noc1C returned KB-V1 MDR tox 5.8µM*, KB-3-1 tox inactive, MCF10A rereplic inconclusive, PINK1 expr mod 0% and SW480 rerep inconclusive.
CNC(=O)C[C@H]1C(=O)N(CCc2ccccc2)C[C@@H]1Cc1ccccc1 was read as KB-V1 MDR tox inconclusive, KB-3-1 tox inactive and PINK1 expr mod 1%.
For c1cncc(-c2nc(-n3ccnc3)c3ccccc3n2)c1 the results were PINK1 expr mod 1%.
`COc1ccc(NC(=O)c2ccccc2SC)cc1` gave KB-V1 MDR tox inactive, KB-3-1 tox inactive, MCF10A rereplic -3%, PINK1 expr mod 0% and SW480 rerep 1%.
For COc1cc2c(cc1OC)C1=C(C#N)CN(C3CCCCC3)CN1CC2 the results were KB-V1 MDR tox 21µM*, KB-3-1 tox inactive, MCF10A rereplic 3%, PINK1 expr mod 2% and SW480 rerep 1%.
For CC(=O)N1Cc2ccccc2C(C)CC12CCCCC2 (configuration not stated) the results were KB-V1 MDR tox 16µM*, KB-3-1 tox inactive, MCF10A rereplic -1%, PINK1 expr mod 4% and SW480 rerep 3%.
For CCCCCc1c(-c2cccc(OC)c2)ncn1CCc1ccccc1OC the results were KB-V1 MDR tox 16µM*, KB-3-1 tox inconclusive and PINK1 expr mod inconclusive.
Cc1ccn2c(NC3CCCC3)c(-c3ccncc3)nc2c1 was read as KB-V1 MDR tox inactive, KB-3-1 tox inactive, MCF10A rereplic 3%, PINK1 expr mod 1% and SW480 rerep -26%.
For CCc1nc(SCC(=O)Nc2ccc3c(c2)OCCO3)c2oc3ccccc3c2n1 the results were KB-V1 MDR tox 21µM*, KB-3-1 tox inconclusive, MCF10A rereplic 23µM*, PINK1 expr mod -3% and SW480 rerep 1%.
COc1ccc(-c2noc(CN(C)S(=O)(=O)c3ccc(Cl)cc3)n2)cc1OC was read as KB-V1 MDR tox 7.3µM*, KB-3-1 tox inconclusive, MCF10A rereplic 1%, PINK1 expr mod -3%[38.3 µM] and SW480 rerep -2%.
`CCOC(=O)c1c(C)[nH]c(C(=O)OCC(=O)Nc2sccc2C(N)=O)c1C` gave KB-V1 MDR tox inconclusive, KB-3-1 tox inactive, MCF10A rereplic 21µM*, PINK1 expr mod -1% and SW480 rerep inconclusive.
CC(C)NC(=O)N[C@H]1C=C[C@H](CC(=O)NCc2ccc(Oc3ccccc3)cc2)O[C@@H]1CO was read as KB-V1 MDR tox inactive and KB-3-1 tox inactive.
Screening O=C(NCc1ccc(OC(F)(F)F)cc1)c1cccc2c1C(=O)c1ccc(N3CCC(Cc4ccccc4)CC3)cc1S2(=O)=O returned KB-V1 MDR tox inactive, KB-3-1 tox inactive, MCF10A rereplic 5.8µM*, PINK1 expr mod 16% and SW480 rerep -2%.
`O=C(NC1CCCCC1)OC1CC2CC1[C@H]1CCCCN1C2=O` (some centres not stated) gave KB-V1 MDR tox inactive, KB-3-1 tox inactive and PINK1 expr mod -1%.
`C=CCn1c(SCC(=O)NC2CCCCC2)nnc1-c1ccc(OC)cc1` gave KB-V1 MDR tox 4.1µM*, KB-3-1 tox inactive, MCF10A rereplic -38%, PINK1 expr mod -1% and SW480 rerep -8%.
`CCOc1ccc(NC(=O)CN(C)C(=O)Cc2ccc3c(c2)OCCO3)cc1OCC` gave KB-V1 MDR tox inactive, KB-3-1 tox inactive and PINK1 expr mod 0%.
`COc1ccc(Nc2oc(-c3ccc(OC)cc3)nc2C#N)cc1` gave KB-V1 MDR tox inactive, KB-3-1 tox inactive, MCF10A rereplic 0%, PINK1 expr mod 3% and SW480 rerep -31%.
Screening Cc1[nH]c2ccccc2c1/C=N/Nc1ccc([N+](=O)[O-])cc1S(=O)(=O)Nc1ccc(Cl)cc1 returned KB-V1 MDR tox inconclusive, KB-3-1 tox inconclusive, MCF10A rereplic 9%, PINK1 expr mod 7% and SW480 rerep -2%.
Screening CCOc1ccc(C(C)=O)cc1COc1cccnc1[N+](=O)[O-] returned KB-V1 MDR tox 12µM*, KB-3-1 tox inconclusive, MCF10A rereplic inconclusive, PINK1 expr mod 7% and SW480 rerep 21µM*.
For O=c1c(Cl)c(Cl)cnn1-c1ccccc1 the results were KB-V1 MDR tox inactive, KB-3-1 tox 18µM*, MCF10A rereplic 3.7µM*, PINK1 expr mod -1% and SW480 rerep 4.1µM*.
CCOC(=O)C(=O)NNc1ccccc1C was read as KB-V1 MDR tox inactive, KB-3-1 tox inactive, MCF10A rereplic inconclusive, PINK1 expr mod -1% and SW480 rerep -5%.
COc1ccc(-n2nc(C#N)c(Cl)cc2=O)cc1 was read as KB-V1 MDR tox inactive, KB-3-1 tox inconclusive, MCF10A rereplic 0.73µM*, PINK1 expr mod -1% and SW480 rerep inconclusive.
